Reference: the supplement of paper PMC10849652
Targets with a hit are over-represented here; the source holds about 7,900 in all. About 0.6% of all pairs of compound and target were hits.

Assays:
Experiment in all cases: log2 fold change, soluble protein after heating vs DMSO (PISA); higher = thermal stabilisation; K562 cells, 10 uM, 30 min; active = over 0.2 and 3.5 SD of the protein, either way, in both replicates (recomputed)
[1] = compound: COC1=CC=C(C=C1)CN2C=CC3=C2C=C(C=C3)C(=O)NO
How it was run: (§1)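 For each measurement, 10 μM compound was applied for 30 min to K562 cells at 2×10^6 cells/mL. Aliquots were heated for 3 min across 48°C-58°C, pooled, and extracted in PBS with 0.5% NP-40 at 4°C; the supernatant after 21,000xg for 90 min was soluble protein. This was quantified by TMTpro 16plex LC-MS/MS with channel sums equalised, and thermal stability was reported relative to control samples from duplicates, on a log2 fold-change scale.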

filanesib = compound: CON(C)C(=O)N1N=C(c2cc(F)ccc2F)S[C@@]1(CCCN)c1ccccc1 [filanesib]
How it was run: as §1

zotarolimus = compound: CO[C@H]1C[C@@H]2CC[C@@H](C)[C@@](O)(O2)C(=O)C(=O)N2CCCC[C@H]2C(=O)O[C@H]([C@H](C)C[C@@H]2CC[C@H](n3cnnn3)[C@H](OC)C2)CC(=O)[C@H](C)/C=C(\C)[C@@H](O)[C@@H](OC)C(=O)[C@H](C)C[C@H](C)/C=C/C=C/C=C/1C [zotarolimus]
How it was run: as §1

idasanutlin = compound: COc1cc(C(=O)O)ccc1NC(=O)[C@@H]1N[C@@H](CC(C)(C)C)[C@](C#N)(c2ccc(Cl)cc2F)[C@H]1c1cccc(Cl)c1F [idasanutlin]
How it was run: as §1

alisertib = compound: COc1cc(Nc2ncc3c(n2)-c2ccc(Cl)cc2C(c2c(F)cccc2OC)=NC3)ccc1C(=O)O [alisertib]
How it was run: as §1

[2] = compound: COc1cc2nc(-c3cc(F)ccc3O)nc(N[C@@H]3CNC[C@H]3C(C)(C)O)c2cc1OC
How it was run: as §1

gefitinib = compound: COc1cc2ncnc(Nc3ccc(F)c(Cl)c3)c2cc1OCCCN1CCOCC1 [gefitinib]
How it was run: as §1

[3] = compound: COc1cccc2cc(-c3nc([C@H]4CC[C@H](C(=O)O)CC4)n4ncnc(N)c34)[nH]c12
How it was run: as §1

lapatinib = compound: CS(=O)(=O)CCNCc1ccc(-c2ccc3ncnc(Nc4ccc(OCc5cccc(F)c5)c(Cl)c4)c3c2)o1 [lapatinib]
How it was run: as §1

pictilisib = compound: CS(=O)(=O)N1CCN(Cc2cc3nc(-c4cccc5[nH]ncc45)nc(N4CCOCC4)c3s2)CC1 [pictilisib]
How it was run: as §1

[4] = compound: CS(=O)(=O)c1ccc(-c2cnc(N)c(C(=O)Nc3ccccc3)n2)cc1
How it was run: as §1

crizotinib = compound: C[C@@H](Oc1cc(-c2cnn(C3CCNCC3)c2)cnc1N)c1c(Cl)ccc(F)c1Cl [crizotinib]
How it was run: as §1

[5] = compound: C[C@@H]1COCCN1C2=NC(=NC(=C2)C3(CC3)S(=O)(=O)C)C4=C5C=CNC5=CC=C4
How it was run: as §1

[6] = compound: C[C@H](C1=CC=C(C=C1)C(=O)NC2=C3C=CNC3=NC=C2)N
How it was run: as §1

duvelisib = compound: C[C@H](Nc1ncnc2nc[nH]c12)c1cc2cccc(Cl)c2c(=O)n1-c1ccccc1 [duvelisib]
How it was run: as §1

gandotinib = compound: Cc1cc(Nc2cc(CN3CCOCC3)c3nc(C)c(Cc4ccc(Cl)cc4F)n3n2)n[nH]1 [gandotinib]
How it was run: as §1

tozasertib = compound: Cc1cc(Nc2cc(N3CCN(C)CC3)nc(Sc3ccc(NC(=O)C4CC4)cc3)n2)n[nH]1 [tozasertib]
How it was run: as §1

[7] = compound: Cc1cc(SCc2sc(-c3ccc(C(F)(F)F)cc3)nc2C)ccc1OCC(=O)O
How it was run: as §1

doramapimod = compound: Cc1ccc(-n2nc(C(C)(C)C)cc2NC(=O)Nc2ccc(OCCN3CCOCC3)c3ccccc23)cc1 [doramapimod]
How it was run: as §1

ispinesib = compound: Cc1ccc(C(=O)N(CCCN)[C@@H](c2nc3cc(Cl)ccc3c(=O)n2Cc2ccccc2)C(C)C)cc1 [ispinesib]
How it was run: as §1

Measured: log2 fold change

GTF3C5 isoform 3 (UniProt Q9Y5Q8)
UniProt Q9Y5Q8, sequence (Q9Y5Q8 whole entry, looked up): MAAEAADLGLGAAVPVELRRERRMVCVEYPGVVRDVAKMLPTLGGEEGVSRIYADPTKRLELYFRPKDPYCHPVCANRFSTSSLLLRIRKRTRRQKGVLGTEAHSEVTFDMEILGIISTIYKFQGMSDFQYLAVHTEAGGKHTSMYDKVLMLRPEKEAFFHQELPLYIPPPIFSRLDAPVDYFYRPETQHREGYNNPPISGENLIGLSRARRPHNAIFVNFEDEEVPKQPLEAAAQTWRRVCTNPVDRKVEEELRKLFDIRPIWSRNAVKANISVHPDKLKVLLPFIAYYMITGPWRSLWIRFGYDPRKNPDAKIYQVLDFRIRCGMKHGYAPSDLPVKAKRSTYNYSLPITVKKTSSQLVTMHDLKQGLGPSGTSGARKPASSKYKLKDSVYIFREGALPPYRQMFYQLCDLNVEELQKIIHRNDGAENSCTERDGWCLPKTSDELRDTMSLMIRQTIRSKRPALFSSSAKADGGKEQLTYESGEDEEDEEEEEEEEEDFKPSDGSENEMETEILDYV
inactive: [1] -0.115 | filanesib -0.039 | zotarolimus 0.116 | idasanutlin -0.068 | alisertib 0.064 | [2] 0.024 | gefitinib -0.003 | [3] -0.034 | lapatinib 0.13 | pictilisib -0.148 | [4] 0.01 | crizotinib 0.17 | [5] 0.016 | [6] 0.158 | duvelisib -0.106 | gandotinib 0.043 | tozasertib 0.063 | [7] 0.034 | doramapimod 0.095 | ispinesib -0.248

GCSH (UniProt P23434)
UniProt P23434, sequence (P23434 whole entry, looked up): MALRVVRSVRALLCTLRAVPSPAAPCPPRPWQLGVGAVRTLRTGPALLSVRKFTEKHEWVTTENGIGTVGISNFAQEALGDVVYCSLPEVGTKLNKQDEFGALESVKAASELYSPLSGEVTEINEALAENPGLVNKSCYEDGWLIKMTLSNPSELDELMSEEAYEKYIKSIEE
inactive: [1] -0.086 | filanesib -0.029 | zotarolimus 0.014 | idasanutlin -0.024 | alisertib 0.154 | [2] 0.03 | gefitinib 0.003 | [3] 0.001 | lapatinib -0.028 | pictilisib -0.078 | [4] -0.009 | crizotinib 0.073 | [5] 0.005 | [6] -0.022 | duvelisib -0.014 | gandotinib 0.043 | tozasertib 0.07 | [7] 0.026 | doramapimod 0.032 | ispinesib -0.057

GTF2B (UniProt Q00403)
UniProt Q00403, sequence (Q00403 whole entry, looked up): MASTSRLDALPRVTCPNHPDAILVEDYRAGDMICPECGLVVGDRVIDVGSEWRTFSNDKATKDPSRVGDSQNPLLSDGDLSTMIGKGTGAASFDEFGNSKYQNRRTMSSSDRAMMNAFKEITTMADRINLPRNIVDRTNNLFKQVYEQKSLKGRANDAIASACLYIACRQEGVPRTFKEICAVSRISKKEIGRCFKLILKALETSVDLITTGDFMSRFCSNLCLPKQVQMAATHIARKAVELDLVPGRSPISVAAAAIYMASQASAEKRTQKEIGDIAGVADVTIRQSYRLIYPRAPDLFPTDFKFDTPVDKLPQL
inactive: [1] 0.046 | filanesib -0.018 | zotarolimus 0.054 | idasanutlin -0.085 | alisertib -0.037 | [2] -0.001 | gefitinib 0.02 | [3] -0.006 | lapatinib -0.047 | pictilisib -0.025 | [4] -0.007 | crizotinib -0.044 | [5] 0.115 | [6] 0.001 | duvelisib 0.121 | gandotinib -0.146 | tozasertib 0.102 | [7] 0.127 | doramapimod -0.044 | ispinesib -0.091

HNRNPUL1 (UniProt Q9BUJ2)
UniProt Q9BUJ2, sequence (Q9BUJ2 whole entry, looked up): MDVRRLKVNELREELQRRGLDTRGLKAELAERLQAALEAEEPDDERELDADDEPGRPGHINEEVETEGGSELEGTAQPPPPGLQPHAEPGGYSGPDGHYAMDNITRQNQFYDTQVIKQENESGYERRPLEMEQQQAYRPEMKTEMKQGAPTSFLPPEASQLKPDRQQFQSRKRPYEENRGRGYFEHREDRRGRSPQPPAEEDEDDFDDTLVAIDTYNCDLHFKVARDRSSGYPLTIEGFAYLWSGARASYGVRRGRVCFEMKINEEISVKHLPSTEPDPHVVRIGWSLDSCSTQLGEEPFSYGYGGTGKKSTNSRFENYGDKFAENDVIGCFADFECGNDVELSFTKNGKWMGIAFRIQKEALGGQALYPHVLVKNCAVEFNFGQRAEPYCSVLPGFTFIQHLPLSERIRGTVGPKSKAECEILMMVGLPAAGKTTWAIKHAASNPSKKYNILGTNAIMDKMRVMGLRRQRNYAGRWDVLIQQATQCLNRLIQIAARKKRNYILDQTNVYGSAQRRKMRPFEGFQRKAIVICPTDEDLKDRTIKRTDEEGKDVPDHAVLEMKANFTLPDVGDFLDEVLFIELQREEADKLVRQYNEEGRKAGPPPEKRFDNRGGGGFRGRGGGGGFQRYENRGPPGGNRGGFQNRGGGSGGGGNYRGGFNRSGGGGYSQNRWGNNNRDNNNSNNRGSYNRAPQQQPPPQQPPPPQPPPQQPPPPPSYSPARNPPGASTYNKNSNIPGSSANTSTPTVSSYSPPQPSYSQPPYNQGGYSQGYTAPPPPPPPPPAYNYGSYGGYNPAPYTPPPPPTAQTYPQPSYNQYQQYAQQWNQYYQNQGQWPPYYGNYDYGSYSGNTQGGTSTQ
inactive: [1] 0.033 | filanesib 0.047 | zotarolimus -0.043 | idasanutlin 0.03 | alisertib 0.01 | [2] 0.023 | gefitinib -0.02 | [3] 0.009 | lapatinib 0.031 | pictilisib 0.014 | [4] 0.007 | crizotinib -0.023 | [5] -0.016 | [6] 0.147 | duvelisib -0.036 | gandotinib 0.049 | tozasertib 0.039 | [7] 0.085 | doramapimod -0.025 | ispinesib -0.019

HIST2H3A (UniProt Q71DI3)
inactive: [1] 0.037 | filanesib 0.268 | zotarolimus -0.167 | idasanutlin 0.508 | alisertib 0.001 | [2] -0.106 | gefitinib 0.061 | [3] -0.367 | lapatinib 0.065 | pictilisib -0.021 | [4] -0.106 | crizotinib -0.327 | [5] -0.204 | [6] 0.399 | duvelisib -0.359 | gandotinib -0.014 | tozasertib 0.106 | [7] -0.031 | doramapimod 0.098 | ispinesib -0.081

FERMT3 (UniProt Q86UX7)
UniProt Q86UX7, sequence (Q86UX7 whole entry, looked up): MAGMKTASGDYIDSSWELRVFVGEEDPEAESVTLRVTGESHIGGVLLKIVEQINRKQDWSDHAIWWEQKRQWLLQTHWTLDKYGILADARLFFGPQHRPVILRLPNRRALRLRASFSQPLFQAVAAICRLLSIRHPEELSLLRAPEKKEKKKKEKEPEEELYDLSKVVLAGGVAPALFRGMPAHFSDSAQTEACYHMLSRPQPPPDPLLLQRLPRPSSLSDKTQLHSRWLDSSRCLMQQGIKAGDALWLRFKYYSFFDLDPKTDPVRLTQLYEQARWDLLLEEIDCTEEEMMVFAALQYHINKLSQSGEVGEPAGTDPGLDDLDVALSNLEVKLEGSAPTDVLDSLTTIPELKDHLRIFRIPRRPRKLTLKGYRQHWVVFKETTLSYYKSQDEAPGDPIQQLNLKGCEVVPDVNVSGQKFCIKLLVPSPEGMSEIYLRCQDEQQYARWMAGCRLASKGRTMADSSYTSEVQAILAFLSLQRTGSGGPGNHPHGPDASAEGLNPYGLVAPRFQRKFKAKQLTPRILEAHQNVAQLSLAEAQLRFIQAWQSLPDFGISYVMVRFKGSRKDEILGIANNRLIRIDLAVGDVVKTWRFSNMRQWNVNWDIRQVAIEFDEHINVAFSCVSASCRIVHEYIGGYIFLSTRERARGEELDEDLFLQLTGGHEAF
inactive: [1] 0.046 | filanesib -0.037 | zotarolimus 0.033 | idasanutlin -0.068 | alisertib -0.104 | [2] 0 | gefitinib -0.007 | [3] 0.001 | lapatinib -0.006 | pictilisib 0.009 | [4] 0.038 | crizotinib -0.091 | [5] 0.02 | [6] -0.04 | duvelisib 0.005 | gandotinib -0.064 | tozasertib 0.022 | [7] 0.057 | doramapimod 0.001 | ispinesib -0.04

GNG5 (UniProt P63218)
UniProt P63218, sequence (P63218 whole entry, looked up): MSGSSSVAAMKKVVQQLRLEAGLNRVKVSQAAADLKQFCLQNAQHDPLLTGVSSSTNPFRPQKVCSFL
inactive: [1] 0.082 | filanesib 0.086 | zotarolimus -0.016 | idasanutlin 0.065 | alisertib -0.146 | [2] -0.022 | gefitinib 0.224 | [3] 0.079 | lapatinib -0.006 | pictilisib -0.087 | [4] 0.014 | crizotinib 0.094 | [5] 0.207 | [6] -0.13 | duvelisib 0.134 | gandotinib 0.055 | tozasertib 0.063 | [7] -0.071 | doramapimod 0.008 | ispinesib 0.216

IFT74 (UniProt Q96LB3)
UniProt Q96LB3, sequence (Q96LB3 whole entry, looked up): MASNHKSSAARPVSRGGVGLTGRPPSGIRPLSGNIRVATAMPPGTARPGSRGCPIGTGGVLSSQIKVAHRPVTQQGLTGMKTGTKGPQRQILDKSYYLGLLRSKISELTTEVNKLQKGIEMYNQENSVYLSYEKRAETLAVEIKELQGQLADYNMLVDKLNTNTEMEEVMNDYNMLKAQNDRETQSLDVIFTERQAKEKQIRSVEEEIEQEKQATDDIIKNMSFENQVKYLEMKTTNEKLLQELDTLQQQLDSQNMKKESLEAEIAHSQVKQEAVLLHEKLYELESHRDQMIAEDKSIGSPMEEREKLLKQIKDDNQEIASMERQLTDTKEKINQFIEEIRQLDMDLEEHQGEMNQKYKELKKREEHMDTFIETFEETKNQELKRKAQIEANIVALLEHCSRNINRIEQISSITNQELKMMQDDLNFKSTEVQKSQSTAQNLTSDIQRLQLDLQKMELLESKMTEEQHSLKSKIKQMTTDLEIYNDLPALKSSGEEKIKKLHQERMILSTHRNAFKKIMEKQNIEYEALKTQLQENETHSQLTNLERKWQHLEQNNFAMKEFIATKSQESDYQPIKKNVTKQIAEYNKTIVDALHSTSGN
inactive: [1] 0.083 | filanesib -0.014 | zotarolimus 0.019 | idasanutlin -0.058 | alisertib -0.102 | [2] 0.339 | gefitinib 0.035 | [3] 0.024 | lapatinib -0.025 | pictilisib 0.052 | [4] 0.21 | crizotinib -0.04 | [5] 0.014 | [6] 0.088 | duvelisib 0.068 | gandotinib -0.02 | tozasertib -0.136 | [7] -0.094 | doramapimod 0.095 | ispinesib -0.133
